{
  "source": "PubChem BioAssay AID1159580",
  "about": "(chemical genetic matrix, 2015)",
  "test": "chemical genetic growth profiling, strain panel (AID 1159580);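 note: tested at 20 µM; growth read once vehicle control cultures reached saturation at 30 °C; 1 = growth at the plate median or of vehicle wells; lower values mean less growth of the strain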",
  "conditions": "S. cerevisiae deletion strains, growth OD",
  "note": "Where “and” joins values, the source holds several entries; their conditions need not be identical. Equal values may be shown once. Screen size: about 5,500 compounds; about 2,000 (36%) were called active. Roughly 18% stayed inconclusive and do not appear here. Cut-off read from the data, not from the text of the source: active = normalized growth mostly below about 0.91 (no sharp cut-off); inconclusive = no clear call, values can overlap the other calls; inactive = mostly above about 0.92. This is one part of the list.",
  "data": [
    {"compound": "O=c1cc(-c2ccccc2)oc2c(O)c(O)ccc12", "values": [
      {"measurement": "normalized growth", "setting": "locus YAL021C, strain ccr4, stronger effect = lower value", "result": "0.913 (inactive)"},
      {"measurement": "normalized growth", "setting": "locus YAL026C, strain drs2, stronger effect = lower value", "result": "0.977 (inactive)"},
      {"measurement": "normalized growth", "setting": "locus YAL030W, strain snc1, stronger effect = lower value", "result": "0.99 (inactive)"},
      {"measurement": "normalized growth", "setting": "locus YBL061C, strain skt5, stronger effect = lower value", "result": "0.995 (inactive)"},
      {"measurement": "normalized growth", "setting": "locus YBR009C, strain hhf1, stronger effect = lower value", "result": "0.98 (inactive)"},
      {"measurement": "normalized growth", "setting": "locus YBR021W, strain FUR4, stronger effect = lower value", "result": "0.955 (inactive)"},
      {"measurement": "normalized growth", "setting": "locus YBR023C, strain chs3, stronger effect = lower value", "result": "0.997 (inactive)"},
      {"measurement": "normalized growth", "setting": "locus YBR171W, strain sec66, stronger effect = lower value", "result": "0.964 (inactive)"},
      {"measurement": "normalized growth", "setting": "locus YBR229C, strain ROT2, stronger effect = lower value", "result": "0.974 (inactive)"},
      {"measurement": "normalized growth", "setting": "locus YBR231C, strain swc5, stronger effect = lower value", "result": "0.98 (inactive)"},
      {"measurement": "normalized growth", "setting": "locus YBR279W, strain paf1, stronger effect = lower value", "result": "0.99 (inactive)"},
      {"measurement": "normalized growth", "setting": "locus YCL011C, strain gbp2, stronger effect = lower value", "result": "0.984 (inactive)"},
      {"measurement": "normalized growth", "setting": "locus YCL016C, strain dcc1, stronger effect = lower value", "result": "0.98 (inactive)"},
      {"measurement": "normalized growth", "setting": "locus YCL029C, strain bik1, stronger effect = lower value", "result": "0.956 (inactive)"},
      {"measurement": "normalized growth", "setting": "locus YCL061C, strain MRC1, stronger effect = lower value", "result": "0.981 (inactive)"},
      {"measurement": "normalized growth", "setting": "locus YCL069W, strain vba3, stronger effect = lower value", "result": "0.985 (inactive)"},
      {"measurement": "normalized growth", "setting": "locus YCR088W, strain abp1, stronger effect = lower value", "result": "0.991 (inactive)"},
      {"measurement": "normalized growth", "setting": "locus YDL005C, strain med2, stronger effect = lower value", "result": "0.991 (inactive)"},
      {"measurement": "normalized growth", "setting": "locus YDL035C, strain GPR1, stronger effect = lower value", "result": "0.863 (inactive)"},
      {"measurement": "normalized growth", "setting": "locus YDL040C, strain nat1, stronger effect = lower value", "result": "0.992 (inactive)"},
      {"measurement": "normalized growth", "setting": "locus YDL074C, strain BRE1, stronger effect = lower value", "result": "0.808 (inactive)"},
      {"measurement": "normalized growth", "setting": "locus YDL101C, strain DUN1, stronger effect = lower value", "result": "0.948 (inactive)"},
      {"measurement": "normalized growth", "setting": "locus YDL185W, strain tfp1, stronger effect = lower value", "result": "0.972 (inactive)"},
      {"measurement": "normalized growth", "setting": "locus YDL192W, strain arf1, stronger effect = lower value", "result": "0.88 (active)"},
      {"measurement": "normalized growth", "setting": "locus YDR001C, strain nth1, stronger effect = lower value", "result": "0.995 (inactive)"},
      {"measurement": "normalized growth", "setting": "locus YDR069C, strain doa4, stronger effect = lower value", "result": "0.936 (inactive)"},
      {"measurement": "normalized growth", "setting": "locus YDR101C, strain arx1, stronger effect = lower value", "result": "0.973 (inactive)"},
      {"measurement": "normalized growth", "setting": "locus YDR137W, strain rgp1, stronger effect = lower value", "result": "0.664 (active)"},
      {"measurement": "normalized growth", "setting": "locus YDR150W, strain NUM1, stronger effect = lower value", "result": "0.984 (inactive)"},
      {"measurement": "normalized growth", "setting": "locus YDR159W, strain sac3, stronger effect = lower value", "result": "0.971 (inactive)"},
      {"measurement": "normalized growth", "setting": "locus YDR162C, strain NBP2, stronger effect = lower value", "result": "0.834 (inactive)"},
      {"measurement": "normalized growth", "setting": "locus YDR195W, strain ref2", "result": "1.03 (inactive)"},
      {"measurement": "normalized growth", "setting": "locus YDR297W, strain sur2, stronger effect = lower value", "result": "0.988 (inactive)"},
      {"measurement": "normalized growth", "setting": "locus YDR318W, strain mcm21, stronger effect = lower value", "result": "0.991 (inactive)"},
      {"measurement": "normalized growth", "setting": "locus YDR334W, strain swr1, stronger effect = lower value", "result": "0.942 (inactive)"},
      {"measurement": "normalized growth", "setting": "locus YDR335W, strain msn5, stronger effect = lower value", "result": "0.979 (inactive)"},
      {"measurement": "normalized growth", "setting": "locus YDR388W, stronger effect = lower value", "result": "0.989 (inactive)"},
      {"measurement": "normalized growth", "setting": "locus YDR392W, strain spt3, stronger effect = lower value", "result": "1 (inactive)"},
      {"measurement": "normalized growth", "setting": "locus YDR502C, strain sam2, stronger effect = lower value", "result": "0.96 (inactive)"},
      {"measurement": "normalized growth", "setting": "locus YEL003W, strain gim4, stronger effect = lower value", "result": "0.983 (inactive)"},
      {"measurement": "normalized growth", "setting": "locus YEL037C, strain rad23, stronger effect = lower value", "result": "0.986 (inactive)"},
      {"measurement": "normalized growth", "setting": "locus YEL061C, strain CIN8 (second series), stronger effect = lower value", "result": "0.99 (inactive)"},
      {"measurement": "normalized growth", "setting": "locus YEL061C, strain CIN8, stronger effect = lower value", "result": "0.978 (inactive)"},
      {"measurement": "normalized growth", "setting": "locus YER015W, strain faa2, stronger effect = lower value", "result": "0.99 (inactive)"},
      {"measurement": "normalized growth", "setting": "locus YER016W, strain bim1, stronger effect = lower value", "result": "0.983 (inactive)"},
      {"measurement": "normalized growth", "setting": "locus YER110C, stronger effect = lower value", "result": "0.962 (inactive)"},
      {"measurement": "normalized growth", "setting": "locus YER111C, strain swi4, stronger effect = lower value", "result": "0.983 (inactive)"},
      {"measurement": "normalized growth", "setting": "locus YER155C, strain BEM2 (second series), stronger effect = lower value", "result": "0.982 (inactive)"},
      {"measurement": "normalized growth", "setting": "locus YER155C, strain BEM2, stronger effect = lower value", "result": "1.02 (inactive)"},
      {"measurement": "normalized growth", "setting": "locus YER167W, strain BCK2, stronger effect = lower value", "result": "1 (inactive)"},
      {"measurement": "normalized growth", "setting": "locus YFR010W, strain ubp6, stronger effect = lower value", "result": "0.944 (inactive)"},
      {"measurement": "normalized growth", "setting": "locus YGL078C, strain dbp3, stronger effect = lower value", "result": "0.98 (inactive)"},
      {"measurement": "normalized growth", "setting": "locus YGL086W, strain mad1, stronger effect = lower value", "result": "0.932 (inactive)"},
      {"measurement": "normalized growth", "setting": "locus YGL167C, strain pmr1, stronger effect = lower value", "result": "0.988 (inactive)"},
      {"measurement": "normalized growth", "setting": "locus YGL173C, strain kem1, stronger effect = lower value", "result": "0.975 (inactive)"},
      {"measurement": "normalized growth", "setting": "locus YGL227W, strain vid30, stronger effect = lower value", "result": "1 (inactive)"},
      {"measurement": "normalized growth", "setting": "locus YGL240W, strain doc1, stronger effect = lower value", "result": "0.956 (inactive)"},
      {"measurement": "normalized growth", "setting": "locus YGL248W, strain PDE1, stronger effect = lower value", "result": "0.923 (inactive)"},
      {"measurement": "normalized growth", "setting": "locus YGL253W, strain hxk2, stronger effect = lower value", "result": "0.99 (inactive)"},
      {"measurement": "normalized growth", "setting": "locus YGR135W, strain pre9, stronger effect = lower value", "result": "0.947 (inactive)"},
      {"measurement": "normalized growth", "setting": "locus YGR252W, strain gcn5, stronger effect = lower value", "result": "0.802 (inactive)"},
      {"measurement": "normalized growth", "setting": "locus YHR013C, strain ard1, stronger effect = lower value", "result": "0.951 (inactive)"},
      {"measurement": "normalized growth", "setting": "locus YHR027C, strain rpn1, stronger effect = lower value", "result": "0.983 (inactive)"},
      {"measurement": "normalized growth", "setting": "locus YHR030C, strain SLT2, stronger effect = lower value", "result": "0.98 (inactive) and 1.06 (inactive)"},
      {"measurement": "normalized growth", "setting": "locus YHR079C, strain IRE1 (second series), stronger effect = lower value", "result": "0.988 (inactive)"},
      {"measurement": "normalized growth", "setting": "locus YHR079C, strain IRE1, stronger effect = lower value", "result": "1.05 (inactive)"},
      {"measurement": "normalized growth", "setting": "locus YHR094C, strain hxt1, stronger effect = lower value", "result": "0.99 (inactive)"},
      {"measurement": "normalized growth", "setting": "locus YHR129C, strain ARP1, stronger effect = lower value", "result": "0.93 (inactive)"},
      {"measurement": "normalized growth", "setting": "locus YHR142W, strain chs7, stronger effect = lower value", "result": "0.973 (inactive)"},
      {"measurement": "normalized growth", "setting": "locus YHR200W, strain rpn10, stronger effect = lower value", "result": "0.958 (inactive)"},
      {"measurement": "normalized growth", "setting": "locus YIL066C, strain RNR3, stronger effect = lower value", "result": "0.873 (inactive)"},
      {"measurement": "normalized growth", "setting": "locus YIL073C, strain SPO22, stronger effect = lower value", "result": "0.702 (inactive)"},
      {"measurement": "normalized growth", "setting": "locus YIL125W, strain kgd1, stronger effect = lower value", "result": "0.97 (inactive)"},
      {"measurement": "normalized growth", "setting": "locus YIR030C, strain dcg1, stronger effect = lower value", "result": "0.997 (inactive)"},
      {"measurement": "normalized growth", "setting": "locus YJL092W, strain hpr5, stronger effect = lower value", "result": "0.994 (inactive)"},
      {"measurement": "normalized growth", "setting": "locus YJL095W, strain BCK1 (second series), stronger effect = lower value", "result": "0.996 (inactive)"},
      {"measurement": "normalized growth", "setting": "locus YJL095W, strain BCK1, stronger effect = lower value", "result": "0.733 (active) and 1.08 (inactive)"},
      {"measurement": "normalized growth", "setting": "locus YJL115W, strain asf1, stronger effect = lower value", "result": "0.971 (inactive)"},
      {"measurement": "normalized growth", "setting": "locus YJL129C, strain trk1, stronger effect = lower value", "result": "0.912 (inactive)"},
      {"measurement": "normalized growth", "setting": "locus YJL134W, strain LCB3, stronger effect = lower value", "result": "0.986 (inactive)"},
      {"measurement": "normalized growth", "setting": "locus YJL154C, strain vps35, stronger effect = lower value", "result": "0.984 (inactive)"},
      {"measurement": "normalized growth", "setting": "locus YJL164C, strain tpk1, stronger effect = lower value", "result": "0.985 (inactive)"},
      {"measurement": "normalized growth", "setting": "locus YJL166W, strain qcr8, stronger effect = lower value", "result": "0.994 (inactive)"},
      {"measurement": "normalized growth", "setting": "locus YJL168C, strain set2, stronger effect = lower value", "result": "0.981 (inactive)"},
      {"measurement": "normalized growth", "setting": "locus YJL187C, strain SWE1 (second series), stronger effect = lower value", "result": "0.844 (active)"},
      {"measurement": "normalized growth", "setting": "locus YJL187C, strain SWE1, stronger effect = lower value", "result": "0.975 (inactive)"},
      {"measurement": "normalized growth", "setting": "locus YJR043C, strain POL32, stronger effect = lower value", "result": "0.921 (inactive)"}
    ]}
  ]
}
